This passage reports outcome and AC50 results from PubChem BioAssay (EPA / NIEHS).

Test [1] deals with Bile acid receptor (Homo sapiens) (UniProt Q96RI1). In words: ATG_IR1_CIS: Attagene CIS-FACTORIAL HepG2 Assay for human Nuclear Receptor Subfamily 1 Group H Member 4 (NR1H4), IR1 submotif (AID 2282946). The following applies: IR1 reporter transcription, actives raise or lower the signal. An outline of the steps:
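Transient MRTU transfection, HepG2; 24 h dosing; RNA → RT-PCR → 6-FAM primer extension → HpaI digest → capillary electrophoresis fluorescence. Gain/loss of signal fitted relative to DMSO.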

A short description of test [2]: ATG_GRE_CIS: Attagene CIS-FACTORIAL HepG2 Assay for human Glucocorticoid Response Elements (GRE) (AID 2282947). The following applies: HepG2 GRE cis-reporter, Attagene multiplex mRNA; actives raise or lower the signal. Summed up: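 HepG2 cells transiently transfected with multiple cis-promoter reporter units measure endogenous TF activity; 24 h compound exposure. Reporter mRNA quantified by RT-PCR, FAM labelling, HpaI digestion and capillary electrophoresis; bidirectional fit vs DMSO baseline.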

Test [3] can be described thus: ATG_ISRE_CIS: Attagene CIS-FACTORIAL HepG2 Assay for human Interferon Regulatory Factor 1 (IRF1) binding to an Interferon-Stimulated Response Element (ISRE) (AID 2282948). The following applies: HepG2 ISRE cis-reporter (Attagene), mRNA transcription readout; actives raise or lower the signal. An outline of the steps: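 Quantitation relies on labelled RT-PCR fragments separated by capillary electrophoresis. Human HepG2 cells bearing cis-promoter reporter constructs were treated 24 h; DMSO served as baseline for bidirectional fitting.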

A short description of test [4]: ATG_M_32_CIS: Attagene CIS-FACTORIAL HepG2 Assay for M32 Transcription Factor (Internal Marker) (AID 2282949).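 Further: background control marker of the multiplexed CIS panel rather than a real target.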 To be noted: HepG2 Attagene cis-factorial M32 reporter, mRNA; actives raise or lower the signal. Summed up:
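Following 24 h chemical exposure of HepG2 cells transiently expressing cis-promoter reporter constructs, reporter transcript levels were determined by RT-PCR with fluorescent labelling and capillary electrophoresis, then fitted bidirectionally against DMSO.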

The nature of test [5]: ATG_M_06_CIS: Attagene CIS-FACTORIAL HepG2 Assay for M06 Transcription Factor (Internal Marker) (AID 2282950). The following applies: HepG2 Attagene CIS-FACTORIAL M06 internal marker reporter; actives raise or lower the signal. Summed up: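 Terse: HepG2, transient MRTU transfection (FuGene 6), 24 h dosing; total RNA, oligo(dT) RT, PCR, FAM label, HpaI cut, capillary electrophoresis; bidirectional fit vs DMSO baseline; background-control endpoint.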

Test [6] has as its target Hepatocyte nuclear factor 6 (Homo sapiens) (UniProt Q9UBC0). In words: ATG_HNF6_CIS: Attagene CIS-FACTORIAL HepG2 Assay for human Hepatocyte Nuclear Factor 6 (HNF6) (AID 2282952). To be noted: HepG2 Attagene cis-factorial HNF6 reporter transcription; actives raise or lower the signal. An outline of the steps: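 Multiplexed mRNA reporter assay in transfected HepG2; 24 h dosing; RT-PCR plus capillary electrophoresis fluorescence; DMSO-referenced bidirectional curve fitting.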

For test [7], the target named is Heat shock factor protein 1 (Homo sapiens) (UniProt Q00613). Nature of the test: ATG_HSE_CIS: Attagene CIS-FACTORIAL HepG2 Assay for human Heat Shock Transcription Factor 1 (HSE) (AID 2282953). The following applies: HepG2 HSE cis-reporter, Attagene RNA transcription; actives raise or lower the signal. Summed up:
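Read-out: fluorescence of reporter-specific RT-PCR fragments separated by capillary electrophoresis. HepG2 carrying transfected cis-element reporter units; 24 h dosing; activity fitted in both directions relative to DMSO baseline.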

A short description of test [8]: ATG_MRE_CIS: Attagene CIS-FACTORIAL HepG2 Assay for human Metal Responsive Element (MRE) (AID 2282954). The following applies: HepG2 MRE cis-reporter transcription, Attagene multiplex; actives raise or lower the signal. Summed up: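 HepG2 cells transiently transfected with multiple cis-element reporter units measure endogenous MTF1-driven transcription. After 24 h compound exposure, reporter mRNA is quantified by RT-PCR with 6-FAM labelling, HpaI digestion and capillary electrophoresis; bidirectional fits versus DMSO.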

Test [9] can be described thus: ATG_PBREM_CIS: Attagene CIS-FACTORIAL HepG2 Assay for human Phenobarbital-responsive Enhancer Module (PBREM) (AID 2282955). The following applies: HepG2 PBREM cis-reporter, Attagene multiplexed transcription; actives raise or lower the signal. Summed up:
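HepG2, transient MRTU transfection, 24 h dosing; RNA → oligo(dT) RT → PCR → 6-FAM extension → HpaI → CE. Bidirectional fit vs DMSO.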

For test [10], the target named is Paired box protein Pax-6 (Homo sapiens) (UniProt P26367). In words: ATG_Pax6_CIS: Attagene CIS-FACTORIAL HepG2 Assay for human Paired Box 6 (PAX6) (AID 2282956). To be noted: HepG2 CIS-FACTORIAL PAX6 reporter transcription, RNA readout; actives raise or lower the signal. Summed up: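 After twenty-four hours of chemical exposure, transfected HepG2 cells are harvested for RNA. Cis-promoter reporter transcripts are amplified, fluorescently labelled and sized by capillary electrophoresis, with gain and loss of signal scored against DMSO.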
Paired box protein Pax-6 (Homo sapiens), sequence (P26367 whole entry, looked up): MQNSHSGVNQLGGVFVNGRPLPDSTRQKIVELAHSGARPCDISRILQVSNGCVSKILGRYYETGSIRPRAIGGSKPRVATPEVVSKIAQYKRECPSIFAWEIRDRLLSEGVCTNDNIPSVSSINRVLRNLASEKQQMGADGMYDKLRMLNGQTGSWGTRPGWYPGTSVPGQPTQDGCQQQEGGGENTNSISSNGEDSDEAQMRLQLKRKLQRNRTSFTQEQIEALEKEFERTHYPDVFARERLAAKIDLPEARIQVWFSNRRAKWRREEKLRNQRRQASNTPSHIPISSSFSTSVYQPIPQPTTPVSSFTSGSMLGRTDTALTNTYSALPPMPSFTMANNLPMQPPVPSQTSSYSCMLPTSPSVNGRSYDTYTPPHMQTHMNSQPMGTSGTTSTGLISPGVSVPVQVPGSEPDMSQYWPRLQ

Test [11] in a line: ATG_PXRE_CIS: Attagene CIS-FACTORIAL HepG2 Assay for human Pregnane X Receptor Element (PXRE) (AID 2282957). The following applies: HepG2 Attagene CIS-FACTORIAL PXRE reporter, mRNA; actives raise or lower the signal. Summed up:
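Cells: HepG2, transiently transfected reporter units under cis promoter control. Exposure: 24 h. Detection: reporter mRNA via RT-PCR/CE fluorescence; bidirectional fitting, DMSO-referenced.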

Test [12] can be described thus: ATG_PPRE_CIS: Attagene CIS-FACTORIAL HepG2 Assay for human Peroxisome Proliferator-activated Response Element (PPRE) (AID 2282958). To be noted: HepG2 PPRE cis-element reporter, Attagene transcription factor profiling; actives raise or lower the signal. An outline of the steps:
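Transcript-level reporter induction in transfected HepG2 cells after 24 h chemical exposure, quantified by fluorescence from RT-PCR products separated by capillary electrophoresis.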

The nature of test [13]: ATG_RORE_CIS: Attagene CIS-FACTORIAL HepG2 Assay for human RAR-related Orphan Receptor Element (RORE) (AID 2282959). To be noted: HepG2 Attagene cis-factorial RORE reporter, mRNA; actives raise or lower the signal. An outline of the steps:
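Multiplexed reporter assay measuring mRNA induction from a cis promoter element in transiently transfected HepG2 cells after 24 h treatment. Detection via RT-PCR and capillary electrophoresis fluorescence; DMSO serves as baseline.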

Test [14] concerns the target Transcription factor Sp1 (Homo sapiens) (UniProt P08047). In words: ATG_Sp1_CIS: Attagene CIS-FACTORIAL HepG2 Assay for human Specificity Protein 1 (Sp1) (AID 2282961). The following applies: HepG2 Sp1 cis-reporter transcription, actives raise or lower the signal. Summed up: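 Measures mRNA induction of an Sp1-linked reporter in HepG2 cells 24 h post-dosing. Multiplexed reporters read by RT-PCR and capillary electrophoresis; DMSO serves as negative control and baseline.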

Test [15] in a line: ATG_SREBP_CIS: Attagene CIS-FACTORIAL HepG2 Assay for human Sterol Regulatory Element Binding (SREBP) (AID 2282962). The following applies: HepG2 Attagene cis-factorial SREBP reporter, mRNA; actives raise or lower the signal. Summed up: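 Twenty-four hours after chemical dosing of transfected HepG2 cultures, reporter RNA was converted to cDNA, amplified, end-labelled with 6-FAM and resolved by capillary electrophoresis. Responses were fitted relative to DMSO.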

In test [16] the target is Signal transducer and activator of transcription 3 (Homo sapiens) (UniProt P40763). Nature of the test: ATG_STAT3_CIS: Attagene CIS-FACTORIAL HepG2 Assay for human Signal Transducer and Activator of Transcription 3 (STAT3) (AID 2282963). The following applies: HepG2, Attagene cis-factorial STAT3 reporter transcription; actives raise or lower the signal. Summed up: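 HepG2 cells transiently transfected with cis-element-driven multiple reporter transcription units; after 24 h chemical exposure, reporter mRNA measured by RT-PCR, 6-FAM primer-extension labelling, HpaI digestion and capillary electrophoresis. Bidirectional fitting versus DMSO baseline.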
Signal transducer and activator of transcription 3 (Homo sapiens), sequence (P40763 whole entry, looked up): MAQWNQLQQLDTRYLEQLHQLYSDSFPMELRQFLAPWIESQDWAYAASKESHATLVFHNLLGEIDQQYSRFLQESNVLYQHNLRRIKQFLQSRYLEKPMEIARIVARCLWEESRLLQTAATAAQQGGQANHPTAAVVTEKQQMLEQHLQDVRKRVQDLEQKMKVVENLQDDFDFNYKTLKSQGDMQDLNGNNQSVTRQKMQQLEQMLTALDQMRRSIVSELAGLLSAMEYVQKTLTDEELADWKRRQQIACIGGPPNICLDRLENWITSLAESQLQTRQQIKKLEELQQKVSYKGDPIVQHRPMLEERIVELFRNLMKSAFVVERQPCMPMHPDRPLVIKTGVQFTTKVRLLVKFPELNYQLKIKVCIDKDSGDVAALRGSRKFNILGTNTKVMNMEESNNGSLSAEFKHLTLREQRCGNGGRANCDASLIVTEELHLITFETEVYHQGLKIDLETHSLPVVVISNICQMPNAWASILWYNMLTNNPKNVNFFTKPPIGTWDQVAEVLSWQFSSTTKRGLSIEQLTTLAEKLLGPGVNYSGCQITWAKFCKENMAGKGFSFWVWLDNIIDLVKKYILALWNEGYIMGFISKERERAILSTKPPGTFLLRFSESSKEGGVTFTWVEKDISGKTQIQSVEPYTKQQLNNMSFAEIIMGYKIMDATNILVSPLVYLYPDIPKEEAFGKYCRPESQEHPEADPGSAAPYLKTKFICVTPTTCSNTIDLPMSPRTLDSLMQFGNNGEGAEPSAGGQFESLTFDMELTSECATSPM

The nature of test [17]: ATG_TA_CIS: Attagene CIS-FACTORIAL HepG2 Assay for human TA Basal Promoter (AID 2282964). To be noted: HepG2 Attagene CIS-factorial TA basal promoter reporter; actives raise or lower the signal. An outline of the steps: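 Transfected HepG2, 24 h compound exposure; RNA → RT-PCR → FAM primer extension → HpaI cut → CE fluorescence. Gain/loss-of-signal fitted against DMSO negative control. Background-control readout.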

Test [18] in a line: ATG_TCF_b_cat_CIS: Attagene CIS-FACTORIAL HepG2 Assay for human T-Cell-Factor with beta-catenin (TCF/b-cat) (AID 2282965). The following applies: HepG2 TCF/beta-catenin cis-reporter transcription, actives raise or lower the signal. An outline of the steps:
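HepG2 cells transiently transfected with multiple cis-promoter-regulated reporter transcription units, so endogenous transcription factor activity is measured. Reporter mRNA read 24 hours after dosing by RT-PCR, fluorescent labelling and capillary electrophoresis; bidirectional fitting against DMSO.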

The target in test [19] is Hypoxia-inducible factor 1-alpha (Homo sapiens) (UniProt Q16665). Nature of the test: ATG_HIF1a_CIS: Attagene CIS-FACTORIAL HepG2 Assay for human Hypoxia Inducible Factor 1 (HIF1A) (AID 2282951). To be noted: HepG2 Attagene cis-factorial HIF1a reporter transcription; actives raise or lower the signal. An outline of the steps: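 HepG2, transient cis-reporter library, 24 h dosing. RNA → RT (oligo dT) → PCR → 6-FAM primer extension → HpaI → CE. Bidirectional curve fit vs DMSO.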
Hypoxia-inducible factor 1-alpha (Homo sapiens), sequence (Q16665 whole entry, looked up): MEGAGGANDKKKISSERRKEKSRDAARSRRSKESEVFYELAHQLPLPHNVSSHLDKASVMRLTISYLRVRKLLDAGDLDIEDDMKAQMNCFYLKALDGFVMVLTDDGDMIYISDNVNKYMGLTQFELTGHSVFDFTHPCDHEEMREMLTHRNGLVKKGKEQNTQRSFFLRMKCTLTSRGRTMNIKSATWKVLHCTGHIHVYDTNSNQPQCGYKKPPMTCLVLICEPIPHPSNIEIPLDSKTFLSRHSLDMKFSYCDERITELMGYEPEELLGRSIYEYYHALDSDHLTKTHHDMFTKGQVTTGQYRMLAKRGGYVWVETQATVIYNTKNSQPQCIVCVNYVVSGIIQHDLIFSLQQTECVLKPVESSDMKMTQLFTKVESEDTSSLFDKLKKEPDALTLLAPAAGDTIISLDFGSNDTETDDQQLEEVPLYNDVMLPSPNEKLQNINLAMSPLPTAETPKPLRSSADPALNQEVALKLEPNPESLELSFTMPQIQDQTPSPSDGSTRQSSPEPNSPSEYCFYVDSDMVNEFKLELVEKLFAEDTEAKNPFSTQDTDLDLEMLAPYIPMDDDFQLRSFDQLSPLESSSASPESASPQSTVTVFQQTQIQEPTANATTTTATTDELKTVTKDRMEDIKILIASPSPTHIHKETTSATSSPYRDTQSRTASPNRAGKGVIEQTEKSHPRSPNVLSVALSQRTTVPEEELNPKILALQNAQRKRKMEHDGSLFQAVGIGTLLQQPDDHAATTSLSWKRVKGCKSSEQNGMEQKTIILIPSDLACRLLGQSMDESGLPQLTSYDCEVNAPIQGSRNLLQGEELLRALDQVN

A short description of test [20]: ATG_Sox_CIS: Attagene CIS-FACTORIAL HepG2 Assay for human SRY-box transcription factor (SOX) (AID 2282960). To be noted: HepG2 Attagene cis-factorial SOX reporter, mRNA; actives raise or lower the signal. Summed up:
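Cells were transfected with reporter constructs under cis-regulatory promoters, then exposed to chemicals for 24 h. Reporter transcripts were quantified by fluorescence after RT-PCR and capillary electrophoresis; activity was fitted in both directions against DMSO.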

The structures appear in SMILES notation. The source made the active and inactive calls. How the source made its calls: active means hit-call score of the fitted dose curve at least 0.9, where 1 is the maximum; inactive means score below 0.9.

Transcription factor Sp1 (Homo sapiens), sequence (P08047 whole entry, looked up): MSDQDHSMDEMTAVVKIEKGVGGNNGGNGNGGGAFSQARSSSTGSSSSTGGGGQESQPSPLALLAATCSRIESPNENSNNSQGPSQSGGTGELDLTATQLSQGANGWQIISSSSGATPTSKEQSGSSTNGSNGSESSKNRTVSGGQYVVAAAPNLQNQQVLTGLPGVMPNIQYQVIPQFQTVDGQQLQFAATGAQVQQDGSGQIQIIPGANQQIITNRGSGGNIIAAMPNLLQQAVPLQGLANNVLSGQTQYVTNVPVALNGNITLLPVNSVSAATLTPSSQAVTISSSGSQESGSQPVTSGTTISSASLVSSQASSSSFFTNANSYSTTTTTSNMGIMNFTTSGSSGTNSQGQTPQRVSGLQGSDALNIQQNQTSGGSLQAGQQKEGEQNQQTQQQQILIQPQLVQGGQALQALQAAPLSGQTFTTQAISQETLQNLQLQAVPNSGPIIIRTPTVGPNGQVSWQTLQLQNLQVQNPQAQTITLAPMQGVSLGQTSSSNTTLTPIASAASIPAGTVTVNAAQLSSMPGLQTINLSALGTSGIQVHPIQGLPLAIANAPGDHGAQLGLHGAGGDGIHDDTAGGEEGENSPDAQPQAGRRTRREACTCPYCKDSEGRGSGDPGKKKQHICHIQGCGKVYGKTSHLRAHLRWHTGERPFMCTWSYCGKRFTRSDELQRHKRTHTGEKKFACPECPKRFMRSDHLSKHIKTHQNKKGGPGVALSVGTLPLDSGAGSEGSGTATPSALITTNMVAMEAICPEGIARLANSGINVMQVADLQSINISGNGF
Hepatocyte nuclear factor 6 (Homo sapiens), sequence (Q9UBC0 whole entry, looked up): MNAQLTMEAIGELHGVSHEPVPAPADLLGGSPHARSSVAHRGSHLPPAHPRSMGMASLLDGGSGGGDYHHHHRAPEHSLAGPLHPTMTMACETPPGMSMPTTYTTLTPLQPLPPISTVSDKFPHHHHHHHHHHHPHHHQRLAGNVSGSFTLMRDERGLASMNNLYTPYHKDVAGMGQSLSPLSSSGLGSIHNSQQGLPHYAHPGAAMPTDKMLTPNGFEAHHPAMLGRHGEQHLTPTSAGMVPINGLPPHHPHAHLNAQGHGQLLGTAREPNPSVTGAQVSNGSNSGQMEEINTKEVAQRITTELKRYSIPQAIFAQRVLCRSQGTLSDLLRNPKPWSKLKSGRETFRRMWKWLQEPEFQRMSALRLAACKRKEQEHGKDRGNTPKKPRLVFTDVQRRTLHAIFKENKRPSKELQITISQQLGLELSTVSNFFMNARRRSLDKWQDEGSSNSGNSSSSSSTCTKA
Bile acid receptor (Homo sapiens), sequence (Q96RI1 whole entry, looked up): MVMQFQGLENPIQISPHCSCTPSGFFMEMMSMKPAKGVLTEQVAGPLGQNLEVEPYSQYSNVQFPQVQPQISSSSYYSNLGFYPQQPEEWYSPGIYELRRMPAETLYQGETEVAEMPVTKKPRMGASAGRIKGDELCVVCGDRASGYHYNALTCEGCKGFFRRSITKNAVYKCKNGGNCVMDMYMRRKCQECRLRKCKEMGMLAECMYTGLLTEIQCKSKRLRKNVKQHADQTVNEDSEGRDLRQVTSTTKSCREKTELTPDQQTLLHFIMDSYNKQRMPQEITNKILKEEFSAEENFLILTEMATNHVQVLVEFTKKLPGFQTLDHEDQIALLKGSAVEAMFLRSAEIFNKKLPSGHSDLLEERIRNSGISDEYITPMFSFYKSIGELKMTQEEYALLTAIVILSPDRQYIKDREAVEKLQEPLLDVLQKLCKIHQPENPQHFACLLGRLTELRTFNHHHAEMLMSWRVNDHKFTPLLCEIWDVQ
Heat shock factor protein 1 (Homo sapiens), sequence (Q00613 whole entry, looked up, the tested form may be a part): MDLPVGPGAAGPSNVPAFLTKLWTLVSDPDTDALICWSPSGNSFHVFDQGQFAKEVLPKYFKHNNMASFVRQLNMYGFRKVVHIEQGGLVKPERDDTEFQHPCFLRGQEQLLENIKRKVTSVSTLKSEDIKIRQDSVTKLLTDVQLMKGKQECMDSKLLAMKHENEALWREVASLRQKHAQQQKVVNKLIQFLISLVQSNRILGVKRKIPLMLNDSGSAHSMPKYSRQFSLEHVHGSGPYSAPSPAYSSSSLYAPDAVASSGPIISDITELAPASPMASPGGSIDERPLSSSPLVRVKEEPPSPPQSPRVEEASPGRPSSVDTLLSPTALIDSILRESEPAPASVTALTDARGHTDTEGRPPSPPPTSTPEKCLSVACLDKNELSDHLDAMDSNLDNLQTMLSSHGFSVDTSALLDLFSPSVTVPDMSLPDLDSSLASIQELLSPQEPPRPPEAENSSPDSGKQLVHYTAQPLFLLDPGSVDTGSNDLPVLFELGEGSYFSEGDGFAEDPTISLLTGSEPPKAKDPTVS

Consider `Cc1ccc(O)cc1`, for which the call in test [1], in test [2], in test [3], in test [4], in test [5] and in test [6] was inactive. For the same compound, the call in test [7], in test [8], in test [9], in test [10], in test [11] and in test [12] was inactive. For the same compound, the call in test [13], in test [14], in test [15], in test [16], in [17] and in test [18] was inactive.

The AC50 is the concentration giving half of the maximal activity seen. For `COC(=O)c1c(Cl)c(Cl)c(C(=O)OC)c(Cl)c1Cl`, the compound was classed as inactive in test [1], in test [2], in test [3], in [4], in test [5] and in [19]. The call in test [6], in test [8], in test [9], in test [10], in test [12] and in test [13] was inactive. In addition, the outcome in test [14], in test [15], in [16], in [17] and in test [18] was inactive. Besides, in [11], the AC50 is 25.8 µM (active).

In the case of `COc1cccc(-c2ccc(/C=C\CN3CCCCCC3)cc2Cl)c1`, the result in test [1], in test [2], in test [3], in test [4], in test [5] and in test [19] was inactive. Besides, the outcome in test [6], in test [8], in test [9], in test [10], in test [12] and in test [13] was inactive. Also, the compound was classed as inactive in test [20], in test [14], in test [16], in test [17] and in test [18]. Besides, the AC50 in [11] was 3.67 µM (active); in test [15], 20.5 µM (active).
